Source: PubChem (National Center for Advancing Translational Sciences (NCATS))
G9a block: G9a (human) methyltransferase inhibition; Q96KQ7; G9a H3K9 monomethylation, AlphaScreen, 2 h; Potency, µM (highest dose often 102 µM), for inactives: at the highest dose activity, negative = inhibition, usual class: inhibitors; hit rate 8.8% among 350,000; also: % is scaled to controls: 0 for no effect and ±100 for the full control effect; nearly all actives have a fitted effect of over 75% in size
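Step 1: enzyme (final 20 nM) with compound, 15 min RT. Step 2: substrate peptide 500 nM and SAM 20 uM, 2 h RT. Step 3: anti-H3K9me1 antibody and AlphaScreen beads, 10 min, then plate read.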
JMJD2A Tudor: JMJD2A Tudor domain (human) inhibition; O75164; hit rate 4.4% among 390,000; Potency, µM (highest dose often 114 µM), for inactives: at the highest dose activity change, negative = inhibition, most hits filed as inhibitors; AlphaScreen JMJD2A-Tudor / H3K4me3 peptide binding; also: % is scaled to controls: 0 for no effect and ±100 for the full control effect; nearly all actives have a fitted effect of over 50% in size
BAZ2B inh: BAZ2B (human) inhibition; Q9UIF8; AlphaScreen BAZ2B-H3K14Ac peptide displacement; Potency, µM (highest dose often 114 µM), without a hit: at the top dose activity change, negative = inhibition, hits mostly inhibitors; hit rate 4.4% among 360,000; AID 504333; also: % is scaled to controls: 0 for no effect and ±100 for the full control effect; nearly all actives have a fitted effect of over 60% in size
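Protein-peptide AlphaScreen: BAZ2B 50 nM, b-H3K14Ac 50 nM, 1x PBS pH 7.4 + 0.01% Tween-20. Preincubation 30 min RT; cpd 30 min RT (top 110 uM); beads 20 min RT, light-protected.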
HP1b binding inh: inhibitors of HP1-beta chromodomain binding to methylated histone tails; AID 540317; AlphaScreen HP1-beta / biotin-H3K9me3 peptide binding; hit rate 0.56% among 390,000; P83916; Potency, µM (highest dose often 114 µM), for inactives: at the highest dose activity change, negative = inhibition, usual class: inhibitors; also: nearly all actives have a fitted effect of over 70% in size
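AlphaScreen: HP1-beta (50 nM) preformed 30 min with biotin-H3(1-18)K9me3 peptide (50 nM) in PBS pH 7.4, 0.01% Tween-20. Compound added for 30 min at RT, then streptavidin donor/nickel chelate acceptor beads (10 ug/mL) for 30 min.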
L3MBTL1 inh: inhibitors of human L3MBTL1 | AlphaScreen L3MBTL1–H3K9me1 peptide binding | hit rate 0.66% among 230,000 | Potency, µM (titrated, usually from 57.1 µM), for inactives: top-dose activity, negative = inhibition, actives largely listed as inhibitors | Q9Y468; also: % is scaled to controls: 0 for no effect and ±100 for the full control effect; nearly all actives have a fitted effect of over 60% in size
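Displacement of a biotinylated histone H3(1-15) peptide monomethylated at Lys9 (75 nM) from L3MBTL1 (50 nM) was measured by AlphaScreen after a 30 min room-temperature compound incubation; cefsulodin titration served as intraplate control.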
Sfp PPTase inh: blocks B. subtilis Sfp PPTase activity | Biochemical Sfp PPTase activity, qHTS | Q9F4F7 | AID 1490 | Potency, µM, without a hit: largest response in the series, negative = inhibition, actives largely listed as inhibitors | hit rate 3.5% among 310,000;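 also: the enzyme is Sfp with the accession as filed and its product quenches rhodamine fluorescence; 0% = enzyme reaction without inhibitor and -100% = no enzyme wells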
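After 15 min at room temperature with compound, 15 nM Sfp received 5 uM rhodamine-CoA plus 12.5 uM BHQ-2-ybbR (50 mM Hepes pH 7.6, 10 mM MgCl2). Rate came from the fluorescence difference over 30 min, ex 525/em 598 nm.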
An asterisk follows results filed as active; u = inconclusive; x = not tested or not shown; ! = a repeat was not active; [ ] = remark or other dose. The list is not random: actives were taken first. Their share in the collection is about 12%. Calls follow the shape of the dose curve; as a rule, active = well fitted curve in the direction sought with a large enough effect; inconclusive = small, poorly fitted or top-dose-only effect, or another doubt; inactive = no such curve, though single readings can be large; an effect the other way counts as inactive or inconclusive. Potency is read from the fitted curve at half-maximal effect.

SMILES	G9a block	JMJD2A Tudor	BAZ2B inh	HP1b binding inh	L3MBTL1 inh	Sfp PPTase inh
c1ccc(-c2cnc(C3CCCCC3)o2)cc1	x	53.1%	x	21.9%[57 µM]	x	x
COc1ccc(-n2cnnc2SCC(=O)c2ccc(S(=O)(=O)N3CCOCC3)cc2)cc1	-93.4%	-9.2%	-6.7%	19.3%	-2.7%	56.2µM*
Cc1ccc(Cc2nc3ccccc3nc2SCC(=O)N2CCCc3ccccc32)cc1	15.3%[59 µM]	-17.5%	3.6%	25.4%[57 µM]	x	x
CCn1nc([N+](=O)[O-])c(C(C#N)c2nc3cc(C(F)(F)F)ccc3s2)c(Cl)c1=O (stereo not drawn)	11.2µM*	28.2µM*	11.2µM*	22.4µM*	x	-18.0%
O=C(O)COc1ccccc1/C=N/NC(=O)CSc1nc2ccccc2c(=O)n1-c1ccccc1	-2.5%	-28.1%	u	0.9%	x	22.0%
Cc1ccc(S(=O)(=O)NCCc2nnc3ccc(SCc4ccccc4F)nn23)cc1	-29.1%[59 µM]	-21.6%	u	16.9%	x	x
O=C1CN(/N=C/c2ccc(-c3ccc([N+](=O)[O-])cc3)o2)C(=O)N1	3.9%[59 µM]	x	x	x	x	89.1µM*!
COc1ccccc1-n1c(SC)nc2c(sc(=S)n2-c2ccccc2)c1=O	28.5%	1.4%	1.4%	25.1%	x	16.6%
COC(=O)c1c(C)[nH]c(-c2csc(N)n2)c1C	u	-24.6%	x	-3.1%	-12.8%	44.7µM*
CCCOc1c(Cl)cc(C(=O)N(Cc2cccc(OC)c2)C2CCS(=O)(=O)C2)cc1Cl (stereo not drawn)	2.1%[59 µM]	-17.4%	-9.8%	42.1%	x	x
O=C(NCCCc1nc2ccccc2n1CCCOc1ccccc1)C1CCCCC1	x	0.8%[57.1 µM]	x	24.1%[57 µM]	x	x
CCc1ccc2c(c1)C(NC(C)=O)C(=O)N2CC (stereo not drawn)	u	-15.9%	5.4%	57.4%	-2.5%	56.2µM*
CCOc1ccc(NC(=O)Cn2c(=O)n(Cc3ccc4c(c3)OCO4)c(=O)c3ccc(C(=O)NC4CCCCC4)cc32)cc1	-6.1%[59 µM]	-11.7%	x	19.1%	x	x
COC(=O)CSC1=C(C#N)C(c2ccc(C(C)C)cc2)CC(=O)N1 (stereo not drawn)	u	-32.4%	8.3%	15.9%	x	0.2%
CCn1cc(C(=O)NCCc2ccc(OC)c(OC)c2)c(=O)c2cc(S(=O)(=O)N3CCC(C)CC3)ccc21	-26.0%[59 µM]	-24.7%	x	27.6%	x	x
CC(C)CC(COCc1ccc([N+](=O)[O-])cc1)N1CCN(C(=O)c2ccc(C(F)(F)F)cc2)CCC1=O (stereo not drawn)	50.1µM*	-19.9%	u	25.4%	-13.8%	4.9%
Cc1c(NC(=O)C2CC=CCC2C(=O)O)c(=O)n(-c2ccccc2)n1C (stereo not drawn)	-46.5%[12.7 µM]	-19.5%	79.4µM*	11.5%	x	8.5%
O=C(Nc1ccc(-c2ccco2)cc1)C1CCCN(Cc2ccc(CO)o2)C1 (stereo not drawn)	x	u	u	-12.8%	x	44.7µM*
Nc1c2c(nc3ccc(Br)cc13)N(C1CCCCC1)CC2	3.55µM*	x	15.8µM*	x	-13.8%	-28.1%
Cc1ccc(-c2nc3c4ccccc4n(CC(=O)N4CCN(c5ccc(F)cc5)CC4)c(=O)n3n2)cc1	2.9%[59 µM]	-1.6%	-2.1%	13.9%	x	x
CC(C)Sc1nc2sc3c(c2c(=O)n1Cc1ccccc1)CCCC3	10.5%[59 µM]	3.9%	11.2%	69.3%	x	x
O=C(COc1ccc(Cl)cc1Cl)NNC(=S)NC(=O)c1ccco1	7.94µM*	u	-2.0%	u	x	u
COc1ccc(/C=C(\NC(=O)c2ccccc2)C(=O)OC[C@@H]2CCC[N+]3(C)CCCCC23)cc1OC (stereo partly drawn)	-16.9%[59 µM]	15.8µM*	-10.9%	u	x	12.6%
O=C(NCn1ccc(=O)[nH]c1=S)c1ccccc1	56.2µM*	-19.4%	-3.7%	-13.7%	4.8%	-20.3%
NCCNCCN	x	x	x	x	x	3.16µM*
COc1ccc(C2/C=C\CN(CC3CCCCC3)C(Cc3ccccc3)C(=O)N2Cc2ccc(F)cc2)cc1 (stereo not drawn)	x	-15.2%	x	37.7%	x	11.8%
